Several values for one entry are separate records, joined by “and”; a condition that tells them apart may be missing. Identical values can stand only once. Records with an inconclusive call do not appear. A call without a number means that no potency is given here. More than one record can exist for a structure, and the calls need not agree. Activity calls are given as the source filed them. Unless noted, the call rests on the fitted dose curve; in most records, active means well fitted curve in the direction sought with a large enough effect in the repeat runs; inconclusive means weak or mixed curves; inactive means no such curve, though single readings can be large; an effect the other way counts as inactive or inconclusive.
How the values were obtained:
[1] = qHTS assay to identify small molecule agonists of the peroxisome proliferator-activated receptor delta (PPARd) signaling pathway - cell viability counter screen (AID 743211); further: nearly all actives have a fitted effect of over 55% in size; further: potency means the concentration at half of the fitted maximal effect
In short: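 Read-out: CellTiter-Glo luminescence, 30 min RT, measured in the same wells as the beta-lactamase reporter. Cells: GeneBLAzer PPAR delta UAS-bla HEK293H, 3000 cells/well, compound exposure 17 h at 37C.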

[2] = qHTS assay to identify small molecule antagonists of the peroxisome proliferator-activated receptor delta (PPARd) signaling pathway - cell viability counter screen (AID 743213); further: nearly all actives have a fitted effect of over 50% in size; further: potency means the concentration at half of the fitted maximal effect
In short: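 HEK293H PPARd UAS-bla cells, 5 h pre-incubation, compound + L165041 300 nM final, 17 h 37 C; B/G FRET substrate 2 h RT; then CellTiter-Glo 30 min RT, luminescence.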

[3] = biological target: Peroxisome proliferator-activated receptor delta (Homo sapiens) (UniProt Q03181); test: qHTS assay to identify small molecule antagonists of the peroxisome proliferator-activated receptor delta (PPARd) signaling pathway (AID 743215; active means well fitted inhibition curve with a large enough effect in the signal ratio in the repeat runs, not every such curve was filed as active; the % refers to the signal ratio;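 further: cells stimulated with agonist L165041 at 300 nM final during compound exposure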; further: potency means the concentration at half of the fitted maximal effect)
Peroxisome proliferator-activated receptor delta (Homo sapiens), sequence (Q03181 whole entry, looked up): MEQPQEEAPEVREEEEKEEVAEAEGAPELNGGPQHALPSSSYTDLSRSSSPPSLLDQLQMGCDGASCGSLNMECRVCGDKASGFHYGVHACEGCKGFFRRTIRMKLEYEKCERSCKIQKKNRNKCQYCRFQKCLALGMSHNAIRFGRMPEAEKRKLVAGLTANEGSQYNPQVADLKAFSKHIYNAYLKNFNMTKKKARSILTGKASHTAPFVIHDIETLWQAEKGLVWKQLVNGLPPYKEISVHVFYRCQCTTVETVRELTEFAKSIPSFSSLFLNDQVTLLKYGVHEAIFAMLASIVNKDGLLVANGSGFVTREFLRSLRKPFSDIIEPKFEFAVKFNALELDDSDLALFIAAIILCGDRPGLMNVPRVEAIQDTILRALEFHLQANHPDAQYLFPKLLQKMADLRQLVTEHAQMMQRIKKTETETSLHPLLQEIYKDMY
In short: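 Cells: HEK293H with a UAS-driven beta-lactamase reporter responsive to PPARd. Compounds were co-added with L165041 (300 nM, final) and incubated 17 h at 37 C before a 2 h room-temperature FRET substrate step and fluorescence reading.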

[4] = qHTS assay to identify small molecule agonists of the farnesoid-X-receptor (FXR) signaling pathway - cell viability counter screen (AID 743218); further: nearly all actives have a fitted effect of over 45% in size; further: potency means the concentration at half of the fitted maximal effect
In short: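 Cells were seeded, left 5 h at 37 C and 5% CO2, then dosed with compound in DMSO for 16 h. After the beta-lactamase FRET read, CellTiter-Glo was added and luminescence measured 30 min later.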

[5] = biological target: Vitamin D3 receptor (Homo sapiens) (UniProt P11473); test: qHTS assay to identify small molecule agonists of the vitamin D receptor (VDR) signaling pathway (AID 743222; calls by dose curve)
Vitamin D3 receptor (Homo sapiens), sequence (P11473 whole entry, looked up): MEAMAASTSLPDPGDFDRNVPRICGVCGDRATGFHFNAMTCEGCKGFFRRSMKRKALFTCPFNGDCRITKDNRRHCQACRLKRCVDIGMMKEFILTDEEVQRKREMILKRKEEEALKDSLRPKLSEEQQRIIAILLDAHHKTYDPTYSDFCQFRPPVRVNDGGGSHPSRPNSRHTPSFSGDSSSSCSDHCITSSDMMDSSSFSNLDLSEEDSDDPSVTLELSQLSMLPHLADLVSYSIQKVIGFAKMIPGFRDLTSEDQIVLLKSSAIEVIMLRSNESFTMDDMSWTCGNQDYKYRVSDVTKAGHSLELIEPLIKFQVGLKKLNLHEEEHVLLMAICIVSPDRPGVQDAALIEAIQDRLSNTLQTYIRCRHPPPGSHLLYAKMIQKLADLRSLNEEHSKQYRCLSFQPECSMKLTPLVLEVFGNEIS
In short: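 Cells carrying a VDR-driven beta-lactamase reporter are seeded at 2,000 per well and rested 4 h. Compounds in DMSO are added for 16 h at 37C, and FRET substrate fluorescence is measured after 2 h at room temperature.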

[6] = biological target: Vitamin D3 receptor (Homo sapiens) (UniProt P11473); test: qHTS assay to identify small molecule antagonists of the vitamin D receptor (VDR) signaling pathway (AID 743223; active means well fitted inhibition curve with a large enough effect in the signal ratio in the repeat runs, not every such curve was filed as active; the % refers to the signal ratio)
In short: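 Beta-lactamase reporter read-out: FRET substrate fluorescence after 2 h at room temperature, following 16 h exposure of VDR-bla cells to test compound plus 3 nM (final) 1alpha,25-dihydroxyvitamin D3 agonist at 37C.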

[7] = qHTS assay to identify small molecule agonists of the NFkB signaling pathway - cell viability counter screen (AID 1159515; calls by dose curve; further: nearly all actives have a fitted effect of over 55% in size; further: potency means the concentration at half of the fitted maximal effect)
In short: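 Cells are seeded (2,000 NFkB-bla ME-180 per well), rested overnight, and dosed with DMSO-dissolved compounds for 5 hr at 37 C. Viability is then read by CellTiter-Glo luminescence after 30 min at room temperature.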

[8] = qHTS assay to identify small molecule agonists of the endoplasmic reticulum stress response signaling pathway - cell viability counter screen (AID 1159517; calls by dose curve; further: nearly all actives have a fitted effect of over 50% in size; further: potency means the concentration at half of the fitted maximal effect)
In short: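 Cytotoxicity of test compounds toward ESRE-bla HeLa cells was assessed after 5 hr exposure. The luminescent CellTiter-Glo signal was measured 30 min after reagent addition.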

[9] = qHTS assay to identify small molecule antagonists of the retinoid-related orphan receptor gamma (ROR-gamma) signaling pathway - cell viability counter screen (AID 1159520); further: nearly all actives have a fitted effect of over 50% in size; further: potency means the concentration at half of the fitted maximal effect
In short: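 Tet-on ROR gamma CHO cells (1,000/well) were plated 4 hr, given compounds in DMSO for 2 hr at 37 C, then induced with 1 uM final doxycycline for 16 hr. Viability was read as ATP by CellTiter-Glo luminescence after 30 min.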

[10] = biological target: Nuclear receptor ROR-gamma (Homo sapiens) (UniProt P51449); test: qHTS assay to identify small molecule antagonists of the retinoid-related orphan receptor gamma (ROR-gamma) signaling pathway (AID 1159521; further: nearly all actives have a fitted effect of over 50% in size; further: potency means the concentration at half of the fitted maximal effect)
In short: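 Luminescence readout (ONE-Glo, 30 min RT) after 16 h doxycycline induction; loss of signal scored as antagonism. CHO cells with TET-inducible RORγ and RORE-LUC reporter; compounds added 2 h before 1 uM final doxycycline.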

[11] = qHTS assay to identify small molecule agonists of the AP-1 signaling pathway - cell viability counter screen (AID 1159525; calls by dose curve; further: nearly all actives have a fitted effect of over 55% in size; further: potency means the concentration at half of the fitted maximal effect)
In short: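 Each titration point was normalised to DMSO and tetra n-octyl ammonium bromide controls. The read was Cell Titer Glo luminescence after 30 min at RT, following 5 h compound exposure of ME-180 AP-1-bla cells at 37 °C.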

[12] = qHTS assay to identify small molecule agonists of the AP-1 signaling pathway (AID 1159526; calls by dose curve)
[13] = biological target: Retinoic acid receptor RXR-alpha (Homo sapiens) (UniProt P19793); test: qHTS assay to identify small molecule agonists of the RXR signaling pathway (AID 1159527; calls by dose curve; further: nearly all actives have a fitted effect of over 35% in size)
Retinoic acid receptor RXR-alpha (Homo sapiens), sequence (P19793 whole entry, looked up): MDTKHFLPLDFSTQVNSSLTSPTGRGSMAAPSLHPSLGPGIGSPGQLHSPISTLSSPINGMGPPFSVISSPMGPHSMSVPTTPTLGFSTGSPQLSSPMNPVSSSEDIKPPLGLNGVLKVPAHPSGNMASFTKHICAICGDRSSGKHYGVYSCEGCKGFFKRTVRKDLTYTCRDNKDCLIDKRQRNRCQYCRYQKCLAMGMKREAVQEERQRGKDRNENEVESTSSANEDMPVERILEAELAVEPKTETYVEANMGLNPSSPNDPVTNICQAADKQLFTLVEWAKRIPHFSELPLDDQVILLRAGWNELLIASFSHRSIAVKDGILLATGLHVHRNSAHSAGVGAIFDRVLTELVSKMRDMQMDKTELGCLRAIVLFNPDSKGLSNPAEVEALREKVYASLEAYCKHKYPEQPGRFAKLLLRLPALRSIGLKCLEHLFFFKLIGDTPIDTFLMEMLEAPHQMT
In short: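 Agonist mode; 9-cis retinoic acid positive control. HEK 293T UAS-bla reporter cells, 2% charcoal-stripped FBS, 16 hr compound exposure at 37 C/5% CO2. LiveBLAzer B/G FRET substrate 2 hr RT; ex 405, em 460/530 nm.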

[14] = biological target: Peroxisome proliferator-activated receptor delta (Homo sapiens) (UniProt Q03181); test: qHTS assay to identify small molecule agonists of the peroxisome proliferator-activated receptor delta (PPARd) signaling pathway (AID 743212; calls by dose curve; further: potency means the concentration at half of the fitted maximal effect)
In short: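 Beta-lactamase reporter read by fluorescence (LiveBLAzer B/G FRET, 2 h, room temperature). Test agents, in DMSO, incubated at 37 C with PPARd-bla HEK293H cells.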

[15] = qHTS assay to identify small molecule antagonists of the farnesoid-X-receptor (FXR) signaling pathway - cell viability counter screen (AID 743221; active means well fitted cell-killing curve with a large enough effect in the repeat runs, not every such curve was filed as active; further: nearly all actives have a fitted effect of over 50% in size; further: potency means the concentration at half of the fitted maximal effect)
In short: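 HEK 293T FXR-bla cells, 5 h pre-incubation; compound + CDCA 50 uM final, 16 h, 37 C; beta-lactamase FRET read first, then CellTiter-Glo luminescence, 30 min RT.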

[16] = qHTS assay to identify small molecule antagonists of the vitamin D receptor (VDR) signaling pathway - cell viability counter screen (AID 743225); further: nearly all actives have a fitted effect of over 50% in size; further: potency means the concentration at half of the fitted maximal effect
In short: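 Viability counter screen run in the same wells as the beta-lactamase reporter assay: HEK 293T VDR-UAS-bla cells, 16 h compound exposure at 37C with 3 nM (final) 1-alpha,25-dihydroxyvitamin D3. CellTiter-Glo luminescence, 30 min, room temperature.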

[17] = qHTS assay to identify small molecule agonists of the vitamin D receptor (VDR) signaling pathway - cell viability counter screen (AID 743224); further: nearly all actives have a fitted effect of over 50% in size; further: potency means the concentration at half of the fitted maximal effect
In short: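 Cells: VDR-bla, 2,000/well, settled 4 h. Treatment: compounds in DMSO, 16 h, 37C/5% CO2. Readout: CellTiter-Glo luminescence after 30 min RT.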

[18] = biological target: Bile acid receptor (Homo sapiens) (UniProt Q96RI1); test: qHTS assay to identify small molecule antagonists of the farnesoid-X-receptor (FXR) signaling pathway (AID 743217; active means well fitted inhibition curve with a large enough effect in the signal ratio in the repeat runs, not every such curve was filed as active; the % refers to the signal ratio)
Bile acid receptor (Homo sapiens), sequence (Q96RI1 whole entry, looked up): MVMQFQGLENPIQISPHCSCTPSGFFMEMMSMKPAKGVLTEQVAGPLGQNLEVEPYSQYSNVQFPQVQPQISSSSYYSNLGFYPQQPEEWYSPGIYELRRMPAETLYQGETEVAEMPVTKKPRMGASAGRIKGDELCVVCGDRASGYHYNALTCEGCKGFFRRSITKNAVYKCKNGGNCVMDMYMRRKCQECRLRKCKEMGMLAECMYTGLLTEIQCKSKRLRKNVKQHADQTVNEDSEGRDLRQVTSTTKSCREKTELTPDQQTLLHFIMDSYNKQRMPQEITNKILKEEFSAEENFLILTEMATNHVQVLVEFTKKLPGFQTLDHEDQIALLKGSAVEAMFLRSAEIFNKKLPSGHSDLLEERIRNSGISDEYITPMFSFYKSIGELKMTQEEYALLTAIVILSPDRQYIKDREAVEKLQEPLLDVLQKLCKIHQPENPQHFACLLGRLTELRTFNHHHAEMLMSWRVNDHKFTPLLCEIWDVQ
In short: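 Cells carrying a UAS-driven beta-lactamase reporter (GeneBLAzer FXR-UAS-bla HEK 293T) were plated and rested 5 h at 37 °C. Compounds in DMSO were added alongside chenodeoxycholic acid agonist at 50 uM final and left 16 h at 37 °C before FRET substrate readout.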

[19] = biological target: Bile acid receptor (Homo sapiens) (UniProt Q96RI1); test: qHTS assay to identify small molecule agonists of the farnesoid-X-receptor (FXR) signaling pathway (AID 743220; active means well fitted activation curve with a large enough effect in the signal ratio in the repeat runs, not every such curve was filed as active; the % refers to the signal ratio)
In short: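 FXR-UAS-bla HEK 293T cells carrying a UAS-driven beta-lactamase reporter were plated for 5 h at 37C/5% CO2, then exposed to DMSO-dissolved Tox21 10K compounds for 16 h at 37C. A LiveBLAzer B/G FRET substrate was loaded for 2 h at room temperature before fluorescence reading.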

Compound	Potency [1]	Potency [2]	Potency [3]	Potency [4]	Potency [5]	Potency [6]	Potency [7]	Potency [8]	Potency [9]	Potency [10]	Potency [11]	Potency [12]	Potency [13]	Potency [14]	Potency [15]	Potency [16]	Potency [17]	Potency [18]	Potency [19]
BrCCCBr	inactive	inactive	inactive	inactive	inactive	inactive	inactive	inactive	inactive	inactive	inactive	inactive	inactive	–	–	–	–	–	–
O=[N+]([O-])C(Br)Br	inactive	inactive	inactive	inactive	inactive	–	inactive	–	21.7 µM (active)	inactive	–	inactive	inactive	inactive	inactive	inactive	–	–	–
CCCCc1ccccc1	inactive	inactive	inactive	inactive	–	inactive	inactive	inactive	inactive	–	inactive	–	–	inactive	inactive	inactive	–	–	–
CCC[CH2][Sn]([CH2]CCC)([CH2]CCC)[O][Sn]([CH2]CCC)([CH2]CCC)[CH2]CCC	0.676 µM (active)	0.759 µM (active)	–	0.479 µM (active)	–	–	0.24 µM (active)	0.269 µM (active)	0.336 µM (active)	0.168 µM (active)	0.537 µM (active)	–	–	–	–	0.852 µM (active)	–	–	–
CCN1CCC2(CC1)COc1cc3c(cc12)N(C(=O)c1ccc(-c2ccc(-c4nnc(C)o4)cc2C)cc1)CC3	9.01 µM (active)	6.38 µM (active)	18 µM (active)	14.3 µM (active)	–	–	–	50.7 µM (active)	28.3 µM (active)	2 µM (active)	45.2 µM (active)	–	–	–	45.2 µM (active)	20.2 µM (active)	–	–	–
CC(C)C(Nc1ccc(C(F)(F)F)cc1Cl)C(=O)OC(C#N)c1cccc(Oc2ccccc2)c1 (stereo unspecified)	inactive	inactive	inactive	inactive	inactive	–	inactive	inactive	inactive	inactive	–	–	inactive	–	–	inactive	inactive	–	–
CCCCCCCCCCCCCCn1cc[n+](C)c1	24.6 µM (active) and 21.6 µM (active) and inactive	21.6 µM (active)	inactive	21.9 µM (active) and inactive	–	inactive	inactive	6.18 µM (active) and 19.3 µM (active) and inactive	27.4 µM (active) and 34 µM (active) and inactive	–	–	–	inactive	–	24.6 µM (active) and 54.4 µM (active) and inactive	–	8.72 µM (active) and 24.3 µM (active) and inactive	–	–
Oc1cc(Cl)c(Cl)c(Cl)c1Cl	–	–	–	47.8 µM (active)	–	–	inactive	–	53.2 µM (active)	23.8 µM (active)	inactive	–	–	–	inactive	–	–	–	–
C=CC(=O)[O][Sn]([CH2]CCC)([CH2]CCC)[CH2]CCC	1.95 µM (active)	3.47 µM (active)	0.776 µM (active)	1.1 µM (active)	inactive	–	0.977 µM (active)	–	1.09 µM (active)	0.611 µM (active)	2.45 µM (active)	–	–	–	3.89 µM (active)	3.09 µM (active)	1.38 µM (active)	–	–
COP(=O)(OC)Oc1ccc([N+](=O)[O-])cc1	inactive	inactive	–	inactive	inactive	–	inactive	inactive	inactive	inactive	–	inactive	–	–	inactive	inactive	inactive	–	–
O=[N+]([O-])c1cc(C(F)(F)F)c(Cl)c([N+](=O)[O-])c1Nc1ncc(C(F)(F)F)cc1Cl	8.71 µM (active)	6.16 µM (active)	–	15.5 µM (active)	–	–	11 µM (active)	–	4.86 µM (active)	1.37 µM (active)	11 µM (active)	–	–	–	21.9 µM (active)	6.92 µM (active)	–	–	–
Brc1cccc(-c2ccccc2)c1	inactive	inactive	–	inactive	inactive	inactive	inactive	inactive	inactive	–	inactive	inactive	–	–	inactive	–	–	inactive	–
CC(=O)[O][Sn]([c]1ccccc1)([c]1ccccc1)[c]1ccccc1	0.0977 µM (active)	0.275 µM (active)	–	0.0977 µM (active)	–	–	2.45 µM (active)	13.8 µM (active)	0.0969 µM (active)	–	3.89 µM (active)	–	–	–	–	0.219 µM (active)	0.0871 µM (active)	–	–
Cc1ccc([N+](=O)[O-])[c]2c1[O][Hg]2	1.88 µM (active)	5.96 µM (active)	–	2.37 µM (active)	–	–	6.01 µM (active)	23.9 µM (active)	1.19 µM (active)	–	6.01 µM (active)	–	–	29.8 µM (active)	1.19 µM (active)	3.01 µM (active)	3.76 µM (active)	–	–
Clc1ccc(C(c2ccc(Cl)cc2)C(Cl)Cl)cc1	–	–	inactive	–	inactive	inactive	49.8 µM (active)	22.2 µM (active) and 54.9 µM (active)	–	–	24.9 µM (active) and 34.7 µM (active)	–	–	–	inactive	–	49.8 µM (active) and 38.9 µM (active)	–	–
CC(C)[C@@H](Nc1ccc(C(F)(F)F)cc1Cl)C(=O)OC(C#N)c1cccc(Oc2ccccc2)c1 (stereo partly specified)	inactive	–	–	inactive	inactive	–	inactive	–	inactive	inactive	–	–	–	–	inactive	–	inactive	–	–
Nc1cc(Cl)ccc1Cl	inactive	inactive	inactive	inactive	–	–	inactive	–	inactive	inactive	inactive	inactive	inactive	–	inactive	inactive	inactive	–	–
COC(=O)/C=C(\C)OP(=O)(OC)OC	inactive	inactive	–	inactive	inactive	inactive	inactive	inactive	inactive	inactive	–	inactive	inactive	inactive	inactive	inactive	inactive	–	–
Nc1ccc(N=Nc2ccccc2)cc1	–	–	–	–	–	–	inactive	inactive	inactive	–	inactive	–	–	–	–	–	–	–	–
Brc1ccc(Oc2ccc(Br)cc2Br)c(Br)c1	43.7 µM (active)	inactive	–	–	inactive	–	inactive	–	inactive	inactive	inactive	inactive	inactive	–	inactive	inactive	–	–	inactive
